FMDV inh = High Throughput Screening for Foot and Mouth Disease Virus Antivirals. FMDV antiviral cell-based qHTS. Potency, µM (highest dose often 57.9 µM), for the others: at the highest dose activity change, negative = inhibition, hits mostly inhibitors. 410,000 compounds, 1.2% hits. AID 1159524, 2015; calls by dose curve; tested in HEK293T cells; also: read-out not given here; potency is read from the fitted curve at half-maximal effect; nearly all actives have a fitted effect of over 45% in size
HCV inh = qHTS Assay for Inhibitors of Hepatitis C Virus (HCV); Huh7.5.1 HCVcc-Cre infection, luciferase reporter, 44 h; Potency, µM (series often up to 41.8 µM), inactives show top-dose activity change, negative = inhibition, usual class: inhibitors; 340,000 compounds, 3.4% hits; active = well fitted inhibition curve with a large enough effect; inconclusive = small, poorly fitted or top-dose-only effect, or another doubt; inactive = no such curve, though single readings can be large or run the other way; also: potency is read from the fitted curve at half-maximal effect
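Infectious HCVcc-Cre (~0.5 moi) was added to cells just after compound, with cells seeded 4 h earlier at 1,000 per well. Luciferase activity after 44 h culture reported infection; substrate was incubated 15 min at room temperature before reading.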
HCMV antiviral = qHTS Assay for inhibitors of the human cytomegalovirus (HCMV); HFF cells, HCMV-luciferase reporter, 72 h; stronger effect = lower value; activity change, negative = inhibition, % at 57.5 µM; 410,000 compounds, 4.5% hits; AID 1259415, 2018; in the data active = activity change below about -60%; inconclusive = no clear call, values can overlap the other calls; inactive = above about -39%
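Two-dose cell screen: HFF monolayers treated with compounds and infected with luciferase-expressing HCMV at 1 PFU/cell, 72 h at 37C, then lysed for luciferase measurement.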
VACV mCherry inh = qHTS for Stage-Specific Inhibitors of Vaccinia Orthopoxvirus: mCherry Reporter Primary qHTS; Vaccinia virus mCherry reporter infection, fluorescence; 310,000 compounds, 0.63% hits; AID 720579, 2013; Potency, µM (titrated, usually from 36.5 µM), for the others: at the top dose activity change, negative = inhibition, most hits filed as inhibitors; calls by dose curve; tested in A549 cells; also: potency is read from the fitted curve at half-maximal effect; nearly all actives have a fitted effect of over 35% in size
VACV Venus inh = qHTS for Stage-Specific Inhibitors of Vaccinia Orthopoxvirus: Venus Reporter Primary qHTS | 330,000 compounds, 0.46% hits | Vaccinia virus Venus reporter expression, fluorescence | AID 720580, 2013 | Potency, µM (top dose mostly 36.5 µM), for inactives: at the top dose activity change, negative = inhibition, actives largely listed as inhibitors; calls by dose curve; tested in A549 cells; also: potency is read from the fitted curve at half-maximal effect; nearly all actives have a fitted effect of over 30% in size
* = called active by the depositor; i = inactive; ? = inconclusive; / = not tested or not shown; + = active, no number; ! = repeats disagree; [ ] = dose if it differs, or a comment. Only some compounds are listed: those with a hit (about 7.3% of all), similar ones and a draw of the others. % is scaled to controls: 0 for no effect and ±100 for the full control effect.

SMILES | FMDV inh | HCV inh | HCMV antiviral | VACV mCherry inh | VACV Venus inh
Cn1cc(CN2CCCC(C(=O)c3nccn3C)C2)c(-c2cccc(Cl)c2)n1 (centres undefined) | -21% | -15% | -9 | -17% | -15%
O=C1NC2C(=CC(O)C(O)C2O)c2cc3c(c(O)c21)OCO3 (centres undefined) | -10% | 0.25µM* | -101* | 8.9µM* | 0.1µM*
COc1cccc(-c2nnc3n2N=C(c2cc(OC)ccc2OC)CS3)c1 | -8% | 10µM* | -62* | / | /
CCC(Sc1nc(C)cc(C)n1)C(=O)Nc1nccs1 (centres undefined) | 6% | -3% | 22 | / | /
O=C(c1ccc(F)cc1)C1CCN(Cc2ccccc2F)CC1 | -9% | / | ? | -15% | -7%
Cc1ccc(S(=O)(=O)CC(=O)Nc2sc3c(c2C(N)=O)CCCC3)cc1 | 2% | / | + | i | -8%
Cc1ccc(S(=O)(=O)N2C=CC(=O)CC2c2cccs2)cc1 (centres undefined) | / | / | 40 | / | /
CN(C)CCNS(=O)(=O)c1ccc(N2CCN(c3ccc(F)cc3)CC2)c([N+](=O)[O-])c1 | ? | 10µM* | -76* | -27% | ?
COC1=C(Nc2ccccc2OC)C(=O)c2ccccc2C1=O | -2% | 17% | 16 | i | -5%
O=S(=O)(c1ccccc1)N1N=C(c2ccccc2)CC1c1ccccc1 (centres undefined) | -22% | -27% | -74* | -13% | -15%
CC1CCCCN1Cc1nc2c(c(=O)n(C)c(=O)n2C)n1Cc1ccc(Br)cc1 (centres undefined) | -22% | / | -4 | -7% | -13%
O=[N+]([O-])c1cccc(N=NN(CCO)c2cccc([N+](=O)[O-])c2)c1 | -22% | 1.1µM* | -13 | 0% | -4%
O=[N+]([O-])c1ccc(N2CCCC(C(F)(F)F)C2)c2ccncc12 (centres undefined) | ? | 10µM* | -12 | 2.8µM* | 7.9µM*
O=C(Nc1ccccc1Cl)c1ccc2nc(N3CCOCC3)sc2c1 | 10% | -5% | ? | i | -5%
COCCC1CCCCN1C(=O)c1ccc2nc(Cc3ccccc3F)oc2c1 (centres undefined) | 0% | ? | 31 | -27% | -16%
C/C(N)=C(/C#N)C(=O)COc1ncnc2ccccc12 | 10% | 21% | 14 | / | /
COC(=O)c1cn(CCOc2ccc(C)cc2)c2ccccc12 | -23% | ? | -13 | / | /
CCOc1ccc(N(CC(=O)Nc2cccc(OC)c2)S(=O)(=O)c2c(C)noc2C)cc1 | ? | ? | -62* | i | -12%
CCOC(=O)N1CCN(c2c(NCc3ccc(Cl)cc3)c(=O)c2=O)CC1 | -24% | ? | -75* | ? | -14%
Cc1nc(-c2ccccc2)sc1C(=O)/C=C/c1ccc(Cl)cc1 | 25µM* | 7% | -18 | / | -5%
Cc1sc2ccccc2[n+]1Cc1ccccc1 | / | / | / | -3% | 2%
O=C(NCCc1ccccc1)c1ccc(NC(=O)c2cccnc2)cc1 | 24% | -3% | 11 | / | /
COc1ccc(-c2oc3ncnc(NCCN4CCOCC4)c3c2-c2ccc(OC)cc2)cc1 | ? | ? | / | 0% | -10%
CCNC(=S)N1CCN(c2nc(-c3ccc(F)cc3)cs2)CC1 | ? | ? | -61* | / | /
Cc1ccc(Nc2cc(C)nc3nc(Cc4ccc(Cl)cc4)nn23)cc1 | 0% | / | -18 | ? | -27%
CCC(CC)C1C(C#N)=C(N)Oc2n[nH]c(-c3ccccc3)c21 (centres undefined) | / | ? | -20 | ? | ?
COc1cc(C(=O)NC(=S)Nc2ccc3c(c2)C(=O)N(C)C3=O)cc(OC)c1OC | ? | 10µM* | 13 | -10% | -1%
Cc1ccc(CN2CCSc3ccc(C(=O)NC4CCN(Cc5ccccc5)CC4)cc32)cc1 | -27% | 8.9µM* | -20 | -15% | -19%
CCN(CC)C(=O)CSc1n[nH]c(=O)n1CCc1ccccc1 | 13% | 14% | 39 | i | -3%

From PubChem BioAssay
